Test results reported in PubChem BioAssay AID1159580 (chemical genetic matrix, 2015).
Values joined by “and” are separate entries in the source; they are usually repeats but may differ in a detail not shown here. Equal values may be shown once. About 2,000 (36%) of roughly 5,500 compounds were called active. Roughly 18% stayed inconclusive and do not appear here. Rule as the data show it: active = normalized growth mostly below about 0.91 (no sharp cut-off); inconclusive = no clear call, values can overlap the other calls; inactive = mostly above about 0.92. The list shows a part of the results.

Assay: chemical genetic growth profiling, strain panel (AID 1159580);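 also: tested at 20 µM; growth read once vehicle control cultures reached saturation at 30 °C; 1 = growth at the plate median or of vehicle wells; lower values mean less growth of the strain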
Details: growth OD

Measured: normalized growth

CCN(Cc1ccncc1)C(=O)C(CO)c1ccccc1 (stereo unspecified)
inactive: S. cerevisiae deletion strains, locus YJR075W, strain HOC1, stronger effect = lower value 0.989 | S. cerevisiae deletion strains, locus YKL009W, strain mrt4, stronger effect = lower value 1.01 | S. cerevisiae deletion strains, locus YKL068W, stronger effect = lower value 0.982 | S. cerevisiae deletion strains, locus YKL085W, strain MDH1 (second series), stronger effect = lower value 0.977 | S. cerevisiae deletion strains, locus YKL085W, strain MDH1, stronger effect = lower value 0.977 | S. cerevisiae deletion strains, locus YKL160W, strain elf1, stronger effect = lower value 1.02 | S. cerevisiae deletion strains, locus YKL190W, strain CNB1, stronger effect = lower value 0.992 | S. cerevisiae deletion strains, locus YKR001C, strain vps1, stronger effect = lower value 0.999 | S. cerevisiae deletion strains, locus YKR026C, strain gcn3, stronger effect = lower value 1.04 | S. cerevisiae deletion strains, locus YKR091W, strain srl3, stronger effect = lower value 1.02 | S. cerevisiae deletion strains, locus YLL001W, strain dnm1, stronger effect = lower value 1.02 | S. cerevisiae deletion strains, locus YLL026W, stronger effect = lower value 1.03 | S. cerevisiae deletion strains, locus YLL041C, strain sdh2, stronger effect = lower value 1.02 | S. cerevisiae deletion strains, locus YLR027C, strain aat2, stronger effect = lower value 1.02 | S. cerevisiae deletion strains, locus YLR039C, strain RIC1, stronger effect = lower value 0.977 | S. cerevisiae deletion strains, locus YLR058C, strain SHM2, stronger effect = lower value 0.998 | S. cerevisiae deletion strains, locus YLR102C, strain apc9, stronger effect = lower value 0.991 | S. cerevisiae deletion strains, locus YLR113W, strain HOG1, stronger effect = lower value 0.988 | S. cerevisiae deletion strains, locus YLR221C, strain rsa3, stronger effect = lower value 1.03 | S. cerevisiae deletion strains, locus YLR258W, strain gsy2, stronger effect = lower value 1.05 | S. cerevisiae deletion strains, locus YLR262C, strain YPT6 (second series), stronger effect = lower value 1.07 | S. cerevisiae deletion strains, locus YLR262C, strain YPT6, stronger effect = lower value 1.01 | S. cerevisiae deletion strains, locus YLR268W, strain sec22, stronger effect = lower value 0.954 | S. cerevisiae deletion strains, locus YLR320W, strain mms22, stronger effect = lower value 1.02 | S. cerevisiae deletion strains, locus YLR330W, strain CHS5, stronger effect = lower value 0.991 | S. cerevisiae deletion strains, locus YLR342W, strain FKS1 (second series), stronger effect = lower value 1.05 | S. cerevisiae deletion strains, locus YLR342W, strain FKS1, stronger effect = lower value 1.02 | S. cerevisiae deletion strains, locus YLR357W, strain rsc2, stronger effect = lower value 1.04 | S. cerevisiae deletion strains, locus YLR370C, strain arc18, stronger effect = lower value 1.03 | S. cerevisiae deletion strains, locus YLR371W, strain rom2, stronger effect = lower value 0.989 | S. cerevisiae deletion strains, locus YLR384C, strain iki3, stronger effect = lower value 1.03 | S. cerevisiae deletion strains, locus YLR418C, strain cdc73, stronger effect = lower value 0.995 | S. cerevisiae deletion strains, locus YML016C, strain PPZ1, stronger effect = lower value 1 | S. cerevisiae deletion strains, locus YML032C, strain rad52, stronger effect = lower value 0.978 | S. cerevisiae deletion strains, locus YML120C, strain ndi1, stronger effect = lower value 1.03 | S. cerevisiae deletion strains, locus YML124C, strain tub3, stronger effect = lower value 0.997 | S. cerevisiae deletion strains, locus YMR058W, strain fet3, stronger effect = lower value 1.02 | S. cerevisiae deletion strains, locus YMR078C, strain ctf18, stronger effect = lower value 0.999 | S. cerevisiae deletion strains, locus YMR125W, strain sto1, stronger effect = lower value 1.03 | S. cerevisiae deletion strains, locus YMR129W, stronger effect = lower value 1.02 | S. cerevisiae deletion strains, locus YMR205C, strain PFK2, stronger effect = lower value 1.05 | S. cerevisiae deletion strains, locus YMR223W, strain ubp8, stronger effect = lower value 1.02 | S. cerevisiae deletion strains, locus YMR231W, strain pep5, stronger effect = lower value 1.03 | S. cerevisiae deletion strains, locus YMR263W, strain SAP30, stronger effect = lower value 0.999 and 1 | S. cerevisiae deletion strains, locus YMR307W, strain GAS1, stronger effect = lower value 1.05 and 1.01 | S. cerevisiae deletion strains, locus YNL067W, strain RPL9B, stronger effect = lower value 0.98 | S. cerevisiae deletion strains, locus YNL071W, strain lat1, stronger effect = lower value 1.03 | S. cerevisiae deletion strains, locus YNL128W, strain TEP1, stronger effect = lower value 0.985 | S. cerevisiae deletion strains, locus YNL153C, strain GIM3, stronger effect = lower value 0.992 | S. cerevisiae deletion strains, locus YNL175C, strain NOP13, stronger effect = lower value 0.995 | S. cerevisiae deletion strains, locus YNL183C, strain NPR1, stronger effect = lower value 0.944 | S. cerevisiae deletion strains, locus YNL197C, strain WHI3, stronger effect = lower value 1.02 | S. cerevisiae deletion strains, locus YNL209W, strain ssb2, stronger effect = lower value 1.04 | S. cerevisiae deletion strains, locus YNL224C, strain SQS1, stronger effect = lower value 1 | S. cerevisiae deletion strains, locus YNL233W, strain BNI4, stronger effect = lower value 1 | S. cerevisiae deletion strains, locus YNL248C, strain rpa49, stronger effect = lower value 1.02 | S. cerevisiae deletion strains, locus YNL250W, strain rad50, stronger effect = lower value 0.982 | S. cerevisiae deletion strains, locus YNL271C, strain bni1, stronger effect = lower value 0.982 | S. cerevisiae deletion strains, locus YNL298W, strain CLA4, stronger effect = lower value 1 | S. cerevisiae deletion strains, locus YNL307C, strain MCK1, stronger effect = lower value 0.994 | S. cerevisiae deletion strains, locus YNL322C, strain KRE1 (second series), stronger effect = lower value 1.03 | S. cerevisiae deletion strains, locus YNL322C, strain KRE1, stronger effect = lower value 0.992 | S. cerevisiae deletion strains, locus YNR049C, strain mso1, stronger effect = lower value 1.04 | S. cerevisiae deletion strains, locus YNR052C, strain pop2, stronger effect = lower value 0.991 | S. cerevisiae deletion strains, locus YOL006C, strain TOP1, stronger effect = lower value 0.948 | S. cerevisiae deletion strains, locus YOL012C, strain htz1 0.82 | S. cerevisiae deletion strains, locus YOL147C, strain pex11, stronger effect = lower value 0.986 | S. cerevisiae deletion strains, locus YOR001W, strain rrp6, stronger effect = lower value 1.02 | S. cerevisiae deletion strains, locus YOR061W, strain CKA2, stronger effect = lower value 0.988 | S. cerevisiae deletion strains, locus YOR069W, strain VPS5, stronger effect = lower value 1 | S. cerevisiae deletion strains, locus YOR070C, strain gyp1, stronger effect = lower value 1.02 | S. cerevisiae deletion strains, locus YOR080W, strain dia2, stronger effect = lower value 1.03 | S. cerevisiae deletion strains, locus YOR083W, strain WHI5 (second series), stronger effect = lower value 1 | S. cerevisiae deletion strains, locus YOR083W, strain WHI5, stronger effect = lower value 1.01 | S. cerevisiae deletion strains, locus YOR106W, strain vam3, stronger effect = lower value 1.03 | S. cerevisiae deletion strains, locus YOR136W, strain idh2, stronger effect = lower value 0.997 | S. cerevisiae deletion strains, locus YOR144C, strain elg1, stronger effect = lower value 0.992 | S. cerevisiae deletion strains, locus YOR184W, strain ser1, stronger effect = lower value 1.01 | S. cerevisiae deletion strains, locus YOR231W, strain MKK1, stronger effect = lower value 0.987 | S. cerevisiae deletion strains, locus YOR265W, strain rbl2, stronger effect = lower value 1.02 | S. cerevisiae deletion strains, locus YOR270C, strain vph1, stronger effect = lower value 1.05 | S. cerevisiae deletion strains, locus YOR290C, strain snf2, stronger effect = lower value 1.01 | S. cerevisiae deletion strains, locus YOR316C, strain cot1, stronger effect = lower value 0.984 | S. cerevisiae deletion strains, locus YPL051W, strain arl3, stronger effect = lower value 1.04 | S. cerevisiae deletion strains, locus YPL055C, strain LGE1, stronger effect = lower value 1 | S. cerevisiae deletion strains, locus YPL078C, strain atp4, stronger effect = lower value 1.02 | S. cerevisiae deletion strains, locus YPL106C, strain sse1, stronger effect = lower value 1.02 | S. cerevisiae deletion strains, locus YPL240C, strain hsp82, stronger effect = lower value 1.03 | S. cerevisiae deletion strains, locus YPL241C, strain CIN2, stronger effect = lower value 0.999 | S. cerevisiae deletion strains, locus YPL256C, strain CLN2, stronger effect = lower value 0.977 | S. cerevisiae deletion strains, locus YPR119W, strain clb2, stronger effect = lower value 0.987 | S. cerevisiae deletion strains, locus YPR141C, strain kar3, stronger effect = lower value 0.99 | S. cerevisiae deletion strains, locus YPR163C, strain tif3, stronger effect = lower value 0.982 | S. cerevisiae deletion strains, locus YPR167C, strain met16, stronger effect = lower value 0.973 | S. cerevisiae deletion strains, strain wtn01, stronger effect = lower value 0.991 | S. cerevisiae strains, strain wild type, stronger effect = lower value 0.995
